Experimental findings from PubChem BioAssay are described below.

For test [1], the system named is XIP peptide (Xip251-270) binding. Briefly: XIP fragment 251-270 binding compounds – biochemical, small-molecule microarray, fluorescence 635/667 nm, 0.1 µg/mL protein, primary screen (AID 1182). As to conditions: fluorescent protein binding, 635 nm, higher = more signal, called active from +8 up or from −8 down.
For another test, the system named is XIP peptide (Xip251-270). Briefly: compounds binding XIP fragment 251-270 – biochemical, small-molecule microarray, fluorescence 635/667 nm, 0.5 µg/mL protein, primary screen (AID 1183). As to conditions: fluorescence 635 nm, higher = more signal.
A short description of test [2]: blood-stage malaria parasite viability loss – strain 3D7, DAPI fluorescence, 100 nL, primary screen (AID 1184).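 Note: parasites grown inside human red blood cells in medium with human serum.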 As to conditions: P. falciparum 3D7 growth, 3 d, higher = more signal.
Test [3] has as its target Homeobox protein Hox-A13 (Mus musculus) (UniProt Q62424). Briefly: disruptors of Hoxa13 oligonucleotide interaction – biochemical, fluorescence polarization, labeled oligonucleotide, primary screen (AID 1185). As to conditions: Hoxa13:DNA binding, 15 min, higher = more signal, called active from +8 up or from −8 down.

Activity calls are given as the source filed them.

Sequence of Homeobox protein Hox-A13 (Mus musculus) (Q62424 whole entry, looked up): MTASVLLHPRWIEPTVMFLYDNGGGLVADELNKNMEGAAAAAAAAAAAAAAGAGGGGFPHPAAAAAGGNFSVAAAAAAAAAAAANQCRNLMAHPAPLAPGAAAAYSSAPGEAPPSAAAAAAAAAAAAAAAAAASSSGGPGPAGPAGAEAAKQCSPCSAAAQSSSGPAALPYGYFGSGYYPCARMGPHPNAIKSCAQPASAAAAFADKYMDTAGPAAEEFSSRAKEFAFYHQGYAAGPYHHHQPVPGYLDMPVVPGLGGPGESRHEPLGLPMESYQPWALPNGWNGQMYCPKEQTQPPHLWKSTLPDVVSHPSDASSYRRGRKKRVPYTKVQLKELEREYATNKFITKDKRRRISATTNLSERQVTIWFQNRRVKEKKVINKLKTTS

For `CC(=O)OC[C@H]1O[C@H](C#CCC2CCCCC2)C=C[C@@H]1OC(C)=O`, the composite z-score is 0.525 (inactive) in test [1] and 0.392 in the test with XIP peptide (Xip251-270). Moreover, the z-score is 0.951 in test [2] and -5.27 (inactive) in test [3].
On to `CC(C)=CCCC(C)=CCON=C1C[C@@H](O)[C@@H](O)[C@@H]2[C@@H]3C(=O)N(C4CCCCC4)C(=O)[C@@H]3CC[C@H]12`, for which the figures for the composite z-score (in test [1]; with XIP peptide (Xip251-270)) were 1.45 (inactive) and 0.722, respectively. Also, the z-score is 0.273 in test [2] and -0.469 (inactive) in test [3].
`COC(=O)[C@H](C)NC(=O)CCC1CC(OC(=O)NCCc2ccc(F)cc2)CC2(CCCC(COC(=O)NCc3ccccc3)O2)O1` (some centres not stated): the values for the composite z-score (in test [1]; in the test on XIP peptide (Xip251-270)) were 0.166 (inactive) and 0.607, respectively. In addition, the z-score in test [2] is -1.93; in test [3], -1.56 (inactive).
The matching figures for `O=C1[C@H]2[C@H]3[C@H](O)[C@H](O)CC(=NO[C@@H]4O[C@H](CO)[C@@H](O)[C@H](O)[C@H]4O)[C@H]3CC[C@H]2C(=O)N1c1ccc(F)cc1F`: 0.391 (inactive), 0.502, -0.652 and -7.01 (inactive).
In the same order, the values of `COc1ccc(O[C@H]2C=C[C@@H](c3ccccc3)O[C@@H]2CON=C(C)CCN2CCCc3nc(C)c(C)cc32)cc1` are 0.301 (inactive), 0.693, -1.96 and -4.5 (inactive).
The matching figures for `CCCCOC(OCCCC)C(O)CSc1ccc2ccccc2c1` (configuration not stated): 0.115 (inactive), 0.198, 0.609 and -3.85 (inactive).
With `COc1ccc(O[C@H]2C=C[C@@H](C#Cc3ccccc3)O[C@@H]2CO)cc1`, the composite z-score in test [1] is -0.727 (inactive); with XIP peptide (Xip251-270), 0.266. The figures for the z-score in test [2] and in test [3] were 0.284 and -3.22 (inactive), respectively.
In the same order, the values of `CCc1cc2c(nc1CC)CCN(CCC(C)=NOC(C)CN1CCCCc3nc(C)c(C)cc31)C2` (configuration not stated) are 0.531 (inactive), 0.61, -1.86 and -7.64 (inactive).
In the same order, the values of `CC(=O)OC[C@H]1O[C@@H](ON=C2[C@H]3CCn4c(=O)n(-c5ccccc5)c(=O)n4[C@H]3[C@H](O)[C@@H]3O[C@H]23)[C@H](OC(C)=O)[C@@H](OC(C)=O)[C@@H]1OC(C)=O` are -0.455 (inactive), 0.292, -0.541 and -4.07 (inactive).
For the compound `O=C(NN=C1C[C@@H](O)[C@@H](O)[C@@H]2[C@@H]3C(=O)N(Cc4ccc5c(c4)OCO5)C(=O)[C@@H]3CC[C@@H]12)OCc1ccccc1`, the composite z-score is 0.244 (inactive) in test [1] and 0.0195 with XIP peptide (Xip251-270). Also, the z-score in test [2] is -1.1; in test [3], -3.09 (inactive).
In the same order, the values of `COc1ccc(O[C@H]2C=C[C@@H](c3ccccc3)O[C@@H]2CO)cc1` are 0.0493 (inactive), 0.546, -0.672 and -1.6 (inactive).
Turning to `COC(=O)[C@@H]1CC[C@H](C)[C@@H](c2ccc(Br)cc2)N1`, the composite z-score in test [1] is 1.53 (inactive); with XIP peptide (Xip251-270), -0.381. Moreover, the z-score in test [2] is 0.165; in test [3] it was -0.164 (inactive).
In the same order, the values of `CCCNC(=O)OC[C@H]1O[C@H](CCON=C[C@@H](NS(=O)(=O)c2ccc(C)cc2)[C@H](C)C=CCC(=O)OC)C=C[C@@H]1Oc1ccc(OC)cc1` are -0.349 (inactive), -0.501, -0.862 and -4.48 (inactive).
